According to the supplement of paper PMC6555819:

Legend:
Assay in all cases: PBM binding z-score (relative to random genomic background probes); higher = stronger binding; sequences stand for … in GC…GCGATTGACAGCGTAGAATGAAGG
[1] = system: FXR:RXRa (NR concentration 270 nM, RXRa partner concentration 90 nM)
Summary of the method: (§1)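 Custom Agilent 4×180K protein-binding microarrays carried double-stranded probes. Their 34-nt variable regions held direct-repeat seeds, single-nucleotide variants, half-site ablations and random human genomic background sequences. Arrays were incubated 1 h with ligand-free nuclear receptor dimers in PBS pH 7.4, 2% milk, 0.02% Triton X-100, 1 mM DTT, 0.2 mg/mL BSA and 0.4 mg/ml salmon testes DNA. Antibodies against each partner (one per run) detected binding, and scanned fluorescence was regression-normalized. Binding z-scores use random background probes as reference.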

[2] = system: LXRa:RXRa (NR concentration 270 nM, RXRa partner concentration 90 nM)
Summary of the method: as §1

[3] = system: LXRa homodimer (NR concentration 270 nM)
Summary of the method: as §1

[4] = system: LXRb:RXRa (NR concentration 270 nM, RXRa partner concentration 90 nM)
Summary of the method: as §1

[5] = system: LXRb homodimer (NR concentration 270 nM)
Summary of the method: as §1

[6] = system: PPARa:RXRa (NR concentration 270 nM, RXRa partner concentration 90 nM)
Summary of the method: as §1

[7] = system: PPARg:RXRa (NR concentration 180 nM, RXRa partner concentration 90 nM)
Summary of the method: as §1

[8] = system: PPARg:RXRa 270nM:90nM, anti-RXR (NR concentration 270 nM, RXRa partner concentration 90 nM)
Summary of the method: as §1

[9] = system: PPARg:RXRa 30nM:10nM, anti-RXR (NR concentration 30 nM, RXRa partner concentration 10 nM)
Summary of the method: as §1

[10] = system: PPARg:RXRa 90nM:30nM, anti-RXR (NR concentration 90 nM, RXRa partner concentration 30 nM)
Summary of the method: as §1

[11] = system: PPARg:RXRa DBDmut IVT, anti-RXR (DBD mutation: RXRa K156A/R161A, NR concentration 270 nM, RXRa partner concentration 90 nM)
Summary of the method: as §1

[12] = system: PPARg:RXRa IVT, anti-PPARg (NR concentration 270 nM, RXRa partner concentration 90 nM)
Summary of the method: as §1

[13] = system: PPARg DBDmut:RXRa IVT, anti-PPARg (DBD mutation: PPARg1 K132A/R137A, NR concentration 270 nM, RXRa partner concentration 90 nM)
Summary of the method: as §1

[14] = system: PPARg DBDmut IVT, anti-PPARg (DBD mutation: PPARg1 K132A/R137A, NR concentration 270 nM)
Summary of the method: as §1

[15] = system: PPARg homodimer (NR concentration 180 nM)
Summary of the method: as §1

[16] = system: PXR:RXRa (NR concentration 270 nM, RXRa partner concentration 90 nM)
Summary of the method: as §1

[17] = system: PXR homodimer (NR concentration 270 nM)
Summary of the method: as §1

[18] = system: RARa:RXR (NR concentration 270 nM, RXRa partner concentration 90 nM)
Summary of the method: as §1

[19] = system: RARa homodimer (NR concentration 270 nM)
Summary of the method: as §1

[20] = system: RARb:RXRa (NR concentration 270 nM, RXRa partner concentration 90 nM)
Summary of the method: as §1

Sequence | PBM binding z-score [1] | PBM binding z-score [2] | PBM binding z-score [3] | PBM binding z-score [4] | PBM binding z-score [5] | PBM binding z-score [6] | PBM binding z-score [7] | PBM binding z-score [8] | PBM binding z-score [9] | PBM binding z-score [10] | PBM binding z-score [11] | PBM binding z-score [12] | PBM binding z-score [13] | PBM binding z-score [14] | PBM binding z-score [15] | PBM binding z-score [16] | PBM binding z-score [17] | PBM binding z-score [18] | PBM binding z-score [19] | PBM binding z-score [20]
GGAACGAGGGCCAAGTTGATAGCATCTGTCGACG | -0.236 | -0.341 | -0.454 | -0.778 | -0.949 | 0.213 | 0.734 | 1.4 | 0.144 | 0.913 | 0.254 | -0.0508 | -1.09 | -0.973 | -0.0593 | -0.242 | -0.456 | -0.293 | -0.285 | 0.806
TCTGCAAGGTCAACGATGGTCAGCTAATCTGCTA | 6.64 | 5.29 | 0.751 | 4.06 | 0.582 | 5.41 | 4.78 | 4.95 | 2.86 | 4.09 | 3.02 | 3.91 | -0.02 | -0.552 | 2.84 | 4.57 | 0.31 | 4.65 | 0.319 | 5.27
CTAGACAGGTGAGAAGGTAACTCAGCCTCGATTA | -0.0745 | -0.0361 | -0.246 | -0.171 | -0.733 | 0.677 | 0.508 | 0.818 | 0.0715 | 0.577 | 0.878 | 0.891 | 0.184 | -0.714 | 0.258 | -0.111 | 0.0997 | -0.121 | -0.138 | 0.44
CAAACTAGGTCAGCGGAAGGTCAAAGTCCGCATG | 4.7 | 5.1 | 3.95 | 4.3 | 0.622 | 5.61 | 7.65 | 6.54 | 4.12 | 6.37 | 7.81 | 8.08 | 3.33 | 1.19 | 5.64 | 5.42 | 1.11 | 6.59 | 1.75 | 4.89
AGAATGAGGTTAAGATCAAGGAAACAGAATACAT | 1.93 | 1.78 | 0.0429 | 1.71 | -0.221 | 3.67 | 2.49 | 2.3 | 0.939 | 1.76 | 2.65 | 2.43 | 1.67 | 0.683 | 0.598 | 1.13 | 0.0373 | 1.75 | 0.928 | 1.88
ATCTCTAGGCAAAGTTCAGTGAAAGATCGATAGA | 0.723 | 1.38 | 0.839 | 0.819 | 0.16 | 1.95 | 2.49 | 3.78 | 1.93 | 3.67 | 0.488 | 0.697 | 0.713 | 0.549 | 0.889 | 1.8 | 1.43 | 1.02 | 0.783 | 2.54
ATCTCTAGGTAAGACTAAGTTCAGTGAAGAACGC | 0.633 | 0.867 | 0.705 | 0.595 | 0.815 | 0.936 | 0.481 | 1.71 | 0.577 | 1.75 | 1.81 | 1.37 | 0.418 | 0.902 | 1.48 | 1.83 | 1.82 | 1.14 | 0.975 | 1.19
